This note sets out measurements from PubChem BioAssay (Tox21).

Records with an inconclusive call do not appear. The source made the active and inactive calls. Unless noted, the call rests on the fitted dose curve.

Assay [1] in a line: Nuclear factor erythroid 2-related factor 2/antioxidant responsive element (Nrf2/ARE) small molecule agonists: luciferase reporter gene qHTS assay in human keratinocytes (AID 1919969). Further: nearly all actives have a fitted effect of over 35% in size. Further: potency means the concentration at half of the fitted maximal effect. A general note: Reporter assays use an easily measured gene product as a stand-in for the process of interest.
Assay [2] concerns the target Gonadotropin-releasing hormone receptor (Homo sapiens) (UniProt P30968). The experiment in a line: Human gonadotropin-releasing hormone receptor (GnRHR) small molecule agonists, calcium flux assay in GnRHR-HEK293 cells (AID 1920063). Further: nearly all actives have a fitted effect of over 35% in size. An outline of the steps: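 Fluorescence kinetics (480 nm excitation, 540 nm emission; 3 min, 1 s steps) report calcium mobilisation in human GnRHR-HEK293 cells in agonist mode. Dye incubation: 1 h, 37 C.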
Background: Calcium flux is commonly read through the fluorescence of an indicator in the cells.

Assay [3] concerns the target KiSS-1 receptor (Homo sapiens) (UniProt Q969F8). The experiment in a line: Human kisspeptin (KISS1R) small molecule agonists, calcium flux assay in KISS1R-HEK293 cells (AID 1920064; active means well fitted activation curve with a large enough effect in the repeat runs). In short, it runs like this:
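Measures KISS1R agonism through calcium-sensitive dye fluorescence in stably transfected HEK293 cells, read for 3 min after pin-tool compound delivery; 15-point titrations in triplicate.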

Assay [4] is described as follows: G protein-coupled receptor (GPCR) small molecule agonists, calcium flux assay: HEK293 wild type cell line counter screen (AID 1920065). In short, it runs like this:
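Readout: fluorescence at 480 nm excitation/540 nm emission, sampled at 1 s intervals for 3 min. Cells had been cultured 18 h, then dye-loaded 1 h at 37 C before compound or ATP addition.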

Assay [5] can be described thus: p53 small molecule agonists, cell-based qHTS assay with human liver microsomes (AID 1963577). In short, it runs like this: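 Compounds act here after metabolic activation: human liver microsomes and NADPH, both at 0.5 mg/mL final, were co-added to p53RE-bla cells. Incubation ran 16 h at 37 C, followed by LiveBLAzer detection.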
A general note: In qHTS, concentration-response curves come from the screen itself.

Assay [6] is described as follows: p53 small molecule agonists, cell-based qHTS assay with rat liver microsomes (AID 1963578). In short, it runs like this: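 Read-out is beta-lactamase reporter fluorescence (LiveBLAzer, 2 h, room temperature, dark) in p53RE-bla cells treated 16 h at 37 C with compound, rat liver microsomes and NADPH, both 0.5 mg/mL final.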
A short description of assay [7]: p53 small molecule agonists, cell-based qHTS assay with rat liver microsomes: qHTS cell viability counter screen (AID 1963580). Further: nearly all actives have a fitted effect of over 45% in size. In short, it runs like this:
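HCT-116 p53RE-bla, 4,000 cells/well, 5 h pre-incubation; cpd + rat liver microsomes 0.5 mg/mL + NADPH 0.5 mg/mL (final); 16 h, 37 C; CellTiter-Glo, 30 min RT; luminescence.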

Assay [8] is described as follows: p53 small molecule agonists, cell-based qHTS assay (AID 1963582; active means well fitted activation curve with a large enough effect in the signal ratio in the repeat runs, not every such curve was filed as active; the % refers to the signal ratio). An outline of the steps:
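Compounds are pin-transferred in DMSO onto p53RE-bla cells and incubated 16 h at 37 C. The B/G FRET beta-lactamase substrate is then applied for 2 h at RT and fluorescence recorded.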

Assay [9] has as its target 5-hydroxytryptamine receptor 2A (Homo sapiens) (UniProt P28223). The experiment in a line: 5-hydroxytryptamine receptor 2A (HTR2A) small molecule agonists, cell-based qHTS assay (AID 1963587). Further: nearly all actives have a fitted effect of over 30% in size. An outline of the steps:
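Kinetic calcium-flux fluorescence (2 min, 1 sec intervals) after compound addition in agonist mode. HTR2A-CHO cells were cultured 18 h, then dye-loaded 1 h at 37 C.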

In assay [10] the target is D(2) dopamine receptor (Homo sapiens) (UniProt P14416). The experiment in a line: Dopamine D2 receptor (DRD2) small molecule agonists, cell-based qHTS assay (AID 1963594). Further: nearly all actives have a fitted effect of over 35% in size. In short, it runs like this: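 cAMP accumulation in DRD2-HEK293 cells measured by HTRF after 1 h detection; compounds added 10 min before NKH477 (200nM […]) forskolin-analogue stimulation, 30 min at room temperature, with Ro20-1724 present at 0.1 mM final.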

The nature of assay [11]: p53 small molecule agonists, cell-based qHTS assay with human liver microsomes: qHTS cell viability counter screen (AID 1963579). Further: nearly all actives have a fitted effect of over 45% in size. In short, it runs like this: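 Cells carrying the p53 response-element beta-lactamase reporter are treated for 16 h at 37 C with test compounds in the presence of human liver microsomes and NADPH (both 0.5 mg/mL final); ATP-based CellTiter-Glo luminescence then reports viability.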

Assay [12] is described as follows: p53 small molecule agonists, cell-based qHTS assay: qHTS cell viability counter screen (AID 1963581). Further: nearly all actives have a fitted effect of over 45% in size. In short, it runs like this:
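In the same plates used for the p53 bla reporter, HCT-116 cells given compounds for 16 h at 37 C received CellTiter-Glo; luminescence was recorded 30 min later at room temperature.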

Assay [13] deals with 5-hydroxytryptamine receptor 2A (Homo sapiens) (UniProt P28223). The experiment in a line: 5-hydroxytryptamine receptor 2A (HTR2A) small molecule antagonists, cell-based qHTS assay (AID 1963586). Further: nearly all actives have a fitted effect of over 45% in size. Further: potency means the concentration at half of the fitted maximal effect. An outline of the steps:
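Antagonist-mode intracellular calcium assay: DOI (4 nM) added after 5 min compound pre-incubation at room temperature to dye-loaded HTR2A-CHO cells. Fluorescence followed for 3 min, sampled every second.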

The target of assay [14] is Muscarinic acetylcholine receptor M1 (Homo sapiens) (UniProt P11229). The experiment in a line: Cholinergic receptor muscarinic 1 (CHRM1) small molecule antagonists, cell-based qHTS assay (AID 1963588). Further: nearly all actives have a fitted effect of over 40% in size. In short, it runs like this: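 CHRM1-CHO calcium-flux assay, antagonist mode. Cells were seeded 18 h, dye-loaded 1 h at 37 C and given compound for 5 min at RT, then acetylcholine was added at 50nM. FDSS fluorescence was read 3 min; 15 concentrations, three runs.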

The target is the same in assay [15]. The assay is described as follows: Cholinergic receptor muscarinic 1 (CHRM1) small molecule agonists, cell-based qHTS assay (AID 1963589). Further: nearly all actives have a fitted effect of over 35% in size. An outline of the steps:
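Each compound was tested at 15 concentrations across three independent runs on dye-loaded CHO cells stably expressing human CHRM1, reading intracellular calcium fluorescence kinetically at 1 sec intervals.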

The target in assay [16] is Beta-2 adrenergic receptor (Homo sapiens) (UniProt P07550). The experiment in a line: Adrenergic beta2 receptor (ADRB2) small molecule antagonists, cell-based qHTS assay (AID 1963592). Further: series mostly up to about 92 µM; nearly all actives have a fitted effect of over 50% in size. In short, it runs like this: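 Cells (CHO, stable ADRB2 overexpression) incubated 18-20hr at 37C; compounds added from DMSO; agonist mix (1nM isoproterenol, 100uM IBMX, 25uM Ro-20-1724) added; 0.5hr RT; d2-cAMP and anti-cAMP-cryptate added; 1hr RT; 665/615 nm read.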

For assay [17], the target named is D(2) dopamine receptor (Homo sapiens) (UniProt P14416). The experiment in a line: Dopamine D2 receptor (DRD2) small molecule antagonists, cell-based qHTS assay (AID 1963595; active means well fitted inhibition curve with a large enough effect in the signal ratio in the repeat runs, with a control signal flat; the % refers to the signal ratio; further: potency means the concentration at half of the fitted maximal effect). In short, it runs like this:
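HEK293 cells stably expressing DRD2, preincubated with 0.1 mM Ro20-1724 and compounds 10 min, were stimulated with 200 nM NKH477 plus 12 nM quinpirole for 30 min at room temperature; cAMP measured by HTRF (665/620 nm).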

Assay [18] can be described thus: cAMP Responsive Elements (CRE) small molecule antagonists, cell-based qHTS assay (AID 1963591; active means well fitted inhibition curve with a large enough effect in the signal ratio in the repeat runs, not every such curve was filed as active; the % refers to the signal ratio). In short, it runs like this:
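Inhibition of NKH477-driven (0.25 uM final) CRE-beta-lactamase signal in HEK293T cells, 3 h compound exposure at 37 °C, detected by FRET substrate fluorescence.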

Assay [19] can be described thus: cAMP Responsive Elements (CRE) small molecule agonists, cell-based qHTS assay (AID 1963590). An outline of the steps:
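Cell line: CRE-bla HEK 293T; medium DMEM/10% dialyzed FBS/0.1 mM NEAA/1 mM pyruvate/25 mM HEPES; 3 h compound exposure; beta-lactamase FRET readout after 2 h substrate loading at RT.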

Assay [20] deals with Beta-2 adrenergic receptor (Homo sapiens) (UniProt P07550). The assay is described as follows: Adrenergic beta2 receptor (ADRB2) small molecule agonists, cell-based qHTS assay (AID 1963593).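 Further: CHO cells stably overexpressing human ADRB2.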 In short, it runs like this: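 CHO cells stably over-expressing ADRB2 were plated overnight at 37C, then dosed with compounds plus a stimulation mix containing 100uM IBMX and 25uM Ro-20-1724 for 0.5hr at room temperature. cAMP was measured by HTRF competition, 1hr.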

Chain of 5-hydroxytryptamine receptor 2A (Homo sapiens) (P28223 whole entry, looked up): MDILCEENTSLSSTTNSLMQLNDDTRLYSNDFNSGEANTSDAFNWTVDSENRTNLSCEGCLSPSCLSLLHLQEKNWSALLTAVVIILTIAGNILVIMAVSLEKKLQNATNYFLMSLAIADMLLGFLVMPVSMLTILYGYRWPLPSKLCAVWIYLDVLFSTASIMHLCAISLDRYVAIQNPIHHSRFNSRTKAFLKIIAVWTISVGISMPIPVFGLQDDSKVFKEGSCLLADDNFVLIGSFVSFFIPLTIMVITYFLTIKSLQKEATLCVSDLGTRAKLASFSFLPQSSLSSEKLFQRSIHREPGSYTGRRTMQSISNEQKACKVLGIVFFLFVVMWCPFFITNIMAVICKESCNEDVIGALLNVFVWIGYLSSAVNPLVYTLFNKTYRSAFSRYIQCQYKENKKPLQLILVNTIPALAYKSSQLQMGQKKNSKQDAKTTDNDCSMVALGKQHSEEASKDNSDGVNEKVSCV
Chain of Muscarinic acetylcholine receptor M1 (Homo sapiens) (P11229 whole entry, looked up): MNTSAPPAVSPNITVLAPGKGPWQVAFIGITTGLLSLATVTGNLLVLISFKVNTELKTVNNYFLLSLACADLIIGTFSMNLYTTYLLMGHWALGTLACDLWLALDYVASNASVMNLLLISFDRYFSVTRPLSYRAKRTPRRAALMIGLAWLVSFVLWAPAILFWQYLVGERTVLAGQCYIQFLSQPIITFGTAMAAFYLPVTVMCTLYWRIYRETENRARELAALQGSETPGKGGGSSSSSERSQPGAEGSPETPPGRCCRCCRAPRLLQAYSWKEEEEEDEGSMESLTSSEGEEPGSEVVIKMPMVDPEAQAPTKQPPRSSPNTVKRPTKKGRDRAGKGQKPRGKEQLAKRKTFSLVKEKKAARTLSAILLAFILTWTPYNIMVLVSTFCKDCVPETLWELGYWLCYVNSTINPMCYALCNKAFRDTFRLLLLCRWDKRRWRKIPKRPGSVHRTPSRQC
Chain of KiSS-1 receptor (Homo sapiens) (Q969F8 whole entry, looked up): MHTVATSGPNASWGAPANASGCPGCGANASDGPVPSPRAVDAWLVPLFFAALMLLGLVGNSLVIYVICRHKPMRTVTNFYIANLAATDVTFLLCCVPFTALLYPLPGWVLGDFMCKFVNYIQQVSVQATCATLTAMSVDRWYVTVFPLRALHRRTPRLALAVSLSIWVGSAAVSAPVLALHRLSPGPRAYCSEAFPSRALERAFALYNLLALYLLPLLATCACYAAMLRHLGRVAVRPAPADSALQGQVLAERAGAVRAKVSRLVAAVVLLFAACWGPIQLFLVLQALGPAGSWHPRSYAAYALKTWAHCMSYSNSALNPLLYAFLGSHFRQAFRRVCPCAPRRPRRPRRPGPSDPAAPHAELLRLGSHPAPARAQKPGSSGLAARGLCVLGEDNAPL
Chain of D(2) dopamine receptor (Homo sapiens) (P14416 whole entry, looked up): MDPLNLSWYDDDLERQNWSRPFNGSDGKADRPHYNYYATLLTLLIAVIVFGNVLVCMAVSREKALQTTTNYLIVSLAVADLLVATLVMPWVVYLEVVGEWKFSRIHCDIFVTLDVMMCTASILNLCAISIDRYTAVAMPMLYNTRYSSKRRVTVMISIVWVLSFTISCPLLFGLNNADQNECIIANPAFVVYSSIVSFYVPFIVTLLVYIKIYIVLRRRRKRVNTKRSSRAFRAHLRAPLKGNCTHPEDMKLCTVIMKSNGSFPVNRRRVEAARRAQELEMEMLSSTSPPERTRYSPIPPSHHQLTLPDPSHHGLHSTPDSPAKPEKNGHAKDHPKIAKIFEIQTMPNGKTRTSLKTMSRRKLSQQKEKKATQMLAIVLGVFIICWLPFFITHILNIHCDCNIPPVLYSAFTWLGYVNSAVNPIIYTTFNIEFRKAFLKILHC
Chain of Beta-2 adrenergic receptor (Homo sapiens) (P07550 whole entry, looked up): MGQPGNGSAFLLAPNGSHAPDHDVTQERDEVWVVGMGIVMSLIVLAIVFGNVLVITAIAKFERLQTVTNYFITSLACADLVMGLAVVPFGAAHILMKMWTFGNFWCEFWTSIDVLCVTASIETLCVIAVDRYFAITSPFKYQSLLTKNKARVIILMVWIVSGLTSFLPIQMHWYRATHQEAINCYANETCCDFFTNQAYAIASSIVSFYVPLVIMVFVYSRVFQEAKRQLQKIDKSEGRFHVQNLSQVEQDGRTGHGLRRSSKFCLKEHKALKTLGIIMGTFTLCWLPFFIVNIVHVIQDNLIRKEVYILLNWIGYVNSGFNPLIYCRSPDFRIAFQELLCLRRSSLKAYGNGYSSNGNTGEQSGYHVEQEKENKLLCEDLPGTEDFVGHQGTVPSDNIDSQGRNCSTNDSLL
Chain of Gonadotropin-releasing hormone receptor (Homo sapiens) (P30968 whole entry, looked up): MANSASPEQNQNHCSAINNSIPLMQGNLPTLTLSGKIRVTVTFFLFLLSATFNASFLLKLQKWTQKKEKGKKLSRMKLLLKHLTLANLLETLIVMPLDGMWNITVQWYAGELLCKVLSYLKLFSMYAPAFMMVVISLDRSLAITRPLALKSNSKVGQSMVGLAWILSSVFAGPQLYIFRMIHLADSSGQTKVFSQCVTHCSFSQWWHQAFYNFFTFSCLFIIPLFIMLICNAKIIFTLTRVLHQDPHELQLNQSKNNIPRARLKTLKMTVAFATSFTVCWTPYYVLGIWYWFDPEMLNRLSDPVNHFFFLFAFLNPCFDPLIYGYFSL

On to `CCc1nn(CCCN2CCN(c3cccc(Cl)c3)CC2)c(=O)n1CCOc1ccccc1`, for which the Potency result in assay [1], in assay [2], in assay [3], in [4], in assay [5] and in assay [6] was “inactive” throughout. The Potency entry in assay [7], in assay [8], in assay [9] and in assay [10] was “inactive” each time.
Take `NCCCOCCOCCOCCCN`: the Potency result in [1], in assay [2], in [3], in assay [4], in [5] and in [11] was “inactive” each time. Also, the Potency result in assay [7], in assay [12], in assay [13], in assay [9], in assay [14] and in assay [15] was “inactive” each time. In addition, the Potency entry in [16], in assay [10] and in assay [17] was “inactive” each time.
Turning to `CC/C=C\C/C=C\C/C=C\CCCCCCCC(=O)OC`, the Potency in assay [1] is 27.3 µM (active). For the same compound, the Potency result in [2], in [3], in [4], in assay [5], in [6] and in assay [13] was “inactive” each time. Moreover, the Potency result in assay [14], in assay [15], in assay [18], in [16] and in [10] was “inactive” in each case.
As for `Sc1nc2ccccc2s1`, the Potency in [1] is 68.6 µM (active). In addition, the Potency result in assay [2], in assay [3], in assay [4], in assay [5], in [11] and in assay [7] was “inactive” in each case. For the same compound, the Potency result in assay [12], in assay [8], in assay [13], in assay [9], in assay [15] and in assay [19] was “inactive” throughout. Moreover, the Potency entry in assay [18], in assay [16], in [20], in assay [10] and in [17] was “inactive” each time.
Turning to `Cc1c(C(=O)NN2CCCCC2)nn(-c2ccc(Cl)cc2Cl)c1-c1ccc(Cl)cc1`, the Potency entry in assay [1], in assay [2], in [3], in assay [4], in assay [5] and in assay [11] was “inactive” each time. In addition, the Potency entry in assay [7], in [12], in assay [13], in [9], in assay [14] and in [15] was “inactive” each time. Further, the Potency result in [19], in [18], in [10] and in [17] was “inactive” throughout.
On to `CC1=NN(c2cc(S(=O)(=O)O)ccc2Cl)C(=O)C1N=Nc1ccccc1` (stereo not given), for which the Potency result in [1], in assay [2], in assay [3], in assay [4], in [5] and in [6] was “inactive” each time. Further, the Potency entry in assay [7], in assay [12], in assay [13], in [9], in assay [14] and in assay [15] was “inactive” each time. In addition, the Potency result in assay [19], in [18], in [16], in assay [20], in assay [10] and in [17] was “inactive” in each case.
Turning to `O=S(=O)(c1ccc(OCc2ccccc2)cc1)c1ccccc1O`, the Potency result in assay [1], in assay [2], in assay [3], in assay [4], in [5] and in assay [6] was “inactive” throughout. Further, the Potency result in assay [9], in assay [14], in assay [15], in assay [18] and in [10] was “inactive” throughout. In addition, the Potency in assay [13] is 0.594 µM (active); in [17] it was 61.1 µM (active).
As to `O=C1Nc2ccc(Cl)cc2[C@@](C#CC2CC2)(C(F)(F)F)O1`, the Potency entry in assay [1], in assay [2], in [3], in [4], in assay [5] and in assay [6] was “inactive” each time. Moreover, the Potency entry in [7], in assay [12], in assay [8], in assay [14], in assay [15] and in assay [16] was “inactive” throughout. In assay [13], the Potency is 14.5 µM (active).
